Casp6 inh: inhibitors of human caspase-6; P55212; purified caspase-6, Z-VEID-R110 cleavage fluorescence; inhibition, % at 12.5 µM; hit rate 0.53% among 350,000;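 active = mean inhibition across replicates at least about 35%, with every replicate also reaching that limit, limit read from the data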;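 also: 0% = median of neutral control wells and 100% = no fluorescence left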
NSD2 HMT inh: blocks human histone methyltransferase NSD2. O96028. NSD2 peptide methylation, AlphaScreen, 120 min. hit rate 0.54% among 310,000. inhibition, % at 12.5 µM. AID 743445; in the data active = inhibition above about 50%
ARNT TACC3 PPI: disruptors of human ARNT/TACC3 interaction. Q9Y6A5. AlphaScreen His-ARNT PAS-B/GST-TACC3 binding, luminescence; TACC3 fragment carries E629A point mutation. inhibition, % at 9.99 µM. hit rate 0.66% among 390,000. AID 623870;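 active = mean inhibition of replicates at least 50% and at least half of replicates each reaching 50%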;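 also: 0% = complete ARNT plus TACC3 wells and 100% = ARNT alone without TACC3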
PfHsp90 yeast 2: growth inhibition of yeast expressing Plasmodium Hsp90; inhibition, % at 9.4 µM; S. cerevisiae expressing PfHsp90, BacTiter-Glo ATP, 48 h; yeast lacking PDR1 and PDR3 efflux regulators; hit rate 0.32% among 310,000;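 active = every replicate shows inhibition above about 80%, whatever the replicate mean, limit read from the data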;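 also: 0% = DMSO neutral controls and 100% = 20 µM radicicol positive controls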
SIRT5 inh: inhibitors of human sirtuin-5 desuccinylase. hit rate 1.1% among 330,000. AID 652115. Purified SirT5, succinyl-peptide AMC, trypsin-coupled fluorescence. inhibition, % at 15 µM; in the data active = inhibition above about 15%
Starred values were filed as active, the others as inactive; . = no result given; ! = not active in a repeat. A selection: hits, their analogues and other compounds. The true share with any hit is near 2.1%.

SMILES	Casp6 inh	NSD2 HMT inh	ARNT TACC3 PPI	PfHsp90 yeast 2	SIRT5 inh
CCCC(=O)Nc1ccc2c(c1)C(=O)N(C)[C@@H]1CC[C@@H](CC(=O)NCc3ccccc3F)O[C@H]1CO2	.	.	-13	.	.
C[C@@H]1CN([C@H](C)CO)C(=O)c2cc(NC(=O)c3ccncc3)ccc2O[C@@H]1CN(C)C(=O)Nc1ccc2c(c1)OCO2	-2	.	-5	.	20*
C[C@H](CO)N1C[C@H](C)[C@@H](CN(C)Cc2ccc(-c3ccccc3)cc2)Oc2c(NS(=O)(=O)c3ccccc3)cccc2C1=O	-1	.	3	-2	16*!
N[C@@H]1CC[C@@H](CCn2cc(-c3cccc(F)c3)nn2)O[C@H]1CO	-4	.	5	.	-3
C[C@@H]1CN([C@H](C)CO)C(=O)c2cc(NC(=O)Nc3ccc(F)cc3)ccc2O[C@@H](C)CCCCO[C@H]1CN(C)S(=O)(=O)c1cccs1	-3	.	14	.	4
ClCC1CSC(=NC23CC4CC(CC(C4)C2)C3)O1 (centres undefined)	-1	-3	-3	-41	17*
COc1cc2c(cc1OC)-c1cc(Nc3ccc(C(=O)O)cc3)nc(=O)n1CC2	41*	2	46*	-1	14
O=C(CCC1CCCN(Cc2cccc3c2OCO3)C1)NCc1ccc(F)c(F)c1 (centres undefined)	6	3	-1	11	38*
CCOc1ccc(CCNS(=O)(=O)c2cn(C)cn2)cc1OCC	3	3	-8	13	33*
C[C@@H]1CN([C@H](C)CO)S(=O)(=O)c2ccc(C3=CCCC3)cc2O[C@H]1CN(C)Cc1ccccc1	1	.	-16	.	14
CC(=O)Nc1ccc(S(=O)(=O)Nc2nc3ccccc3nc2Nc2ccc(C(=O)O)c(O)c2)cc1	73*	48	40*	-13	47*
COc1cccc(CNC(=O)C[C@@H]2C=C[C@H](NC(=O)C3CCC3)[C@@H](CO)O2)c1	.	.	.	.	-5
C[C@H](CO)N1C[C@H](C)[C@H](CN(C)Cc2ccccc2C(F)(F)F)OCc2ccccc2-c2ccccc2C1=O	0	.	.	.	12
O=C(Cn1cnc2c(nnn2-c2ccccc2)c1=O)NCC1CCCO1 (centres undefined)	0	.	-4	-6	4
CNC[C@H]1Oc2ccc(NC(=O)Cc3ccccc3)cc2C(=O)N([C@H](C)CO)C[C@@H]1C	0	.	-2	.	2
CCCC#Cc1ccc2c(c1)O[C@@H](CN(C)CC1CCCC1)[C@H](C)CN([C@H](C)CO)S2(=O)=O	-2	.	.	.	.
CCC(C)n1ncn(-c2ccc(N3CCN(c4ccc(OCC5COC(Cn6cncn6)(c6ccc(Cl)cc6Cl)O5)cc4)CC3)cc2)c1=O (centres undefined)	7	.	6	92*	0
NC(=S)N=Nc1c(O)n(CCCl)c2ccccc12	-2	2	-1	-1	19*
COc1ccc(S(=O)(=O)Nc2cccc3c2O[C@@H](CN(C)C(=O)Nc2ccc4c(c2)OCO4)[C@H](C)CN([C@@H](C)CO)C3=O)cc1	-3	.	-5	.	-2
O=C(NCC[C@@H]1CC[C@@H](NC(=O)Nc2cc(F)ccc2F)[C@@H](CO)O1)Nc1ccc(F)cc1	-3	.	-2	.	-2
COc1cc(/C=C2\C(=N)N3N=C(S(C)(=O)=O)SC3=NC2=O)ccc1OCCOc1ccc(C)cc1	16	6	-4	17	8
C[C@@H]1CN([C@H](C)CO)S(=O)(=O)c2ccc(C#Cc3ccc(F)cc3)cc2O[C@@H]1CN(C)C(=O)NC1CCCC1	0	.	-1	.	2
C[C@@H]1CN([C@H](C)CO)C(=O)c2cc(NC(=O)Nc3ccc(F)cc3)ccc2O[C@@H]1CN(C)S(=O)(=O)c1ccccc1	3	.	-2	.	0
C[C@@H]1CCCCO[C@H](CN(C)C(=O)Nc2ccc3c(c2)OCO3)[C@H](C)CN([C@@H](C)CO)C(=O)c2cc(NC(=O)CCCN(C)C)ccc2O1	6	.	45*	.	0
C[C@@H]1CCCCO[C@H](CN(C)C(=O)CCC(F)(F)F)[C@H](C)CN([C@@H](C)CO)C(=O)c2cc(NS(=O)(=O)c3ccc(Cl)cc3)ccc2O1	1	.	5	.	17*!
SMILES	Casp6 inh	NSD2 HMT inh	ARNT TACC3 PPI	PfHsp90 yeast 2	SIRT5 inh
Cc1c(Br)c(=O)oc2c(Br)c(O)ccc12	1	18	-5	0	-1
C/C=C/c1cnc2c(c1)C(=O)N([C@@H](C)CO)C[C@@H](C)[C@H](CN(C)C(=O)Nc1ccc(OC)cc1)O2	2	.	2	.	1
Oc1c(Br)cc(Br)cc1CNc1cccc2cccnc12	0	5	113*	27	2
Nc1nc(-c2ccc(Cl)cc2)nc(-c2ccc(Cl)cc2)n1	-1	5	-5	-4	29*
CCOC(=O)C1=C(CC)OC(N)=C(C#N)C1c1ccc(OC)c(OC)c1OC (centres undefined)	1	-3	15*	-12	15
COC(=O)c1ccc2nc(-c3ccc(OC)c(OC)c3)c(Cc3ccccc3C(F)(F)F)n2c1	5	.	.	.	22*
CO[C@@H]1CN(C)C(=O)c2cc(NC(=O)c3ccccc3F)ccc2OC[C@H](C)N(CC2CCOCC2)C[C@@H]1C	1	.	2	.	2
O=C(N[C@@H]1CC[C@@H](CCNC(=O)c2cnccn2)O[C@@H]1CO)c1ccc2c(c1)OCO2	1	.	-4	.	0
Cc1noc(C)c1NC(=O)Nc1ccc2c(c1)C(=O)N([C@H](C)CO)C[C@@H](C)[C@@H](CN(C)Cc1ccc(C(=O)Nc3ccccc3N)cc1)O2	2	.	.	.	19*
Cc1cc(C)c2c(N=NN(C)C)[nH]nc2n1	.	6	2	104*	.
COc1ccc(NC(=O)N(C)C[C@@H]2OCCCC[C@@H](C)Oc3ccc(NC(=O)Nc4ccc(F)cc4)cc3C(=O)N([C@H](C)CO)C[C@H]2C)cc1	3	.	13	.	3
COCCNc1nc(=S)[nH]c2cc(OC)c(OC)cc12	.	2	59*	-14	.
Nn1c(-c2ccccn2)nnc1-c1ccccn1	.	-4	79*	-3	.
OC(COc1ccc(Br)cc1)CN1CCC(Cc2ccccc2)CC1 (centres undefined)	-1	1	-3	36	30*
Cc1nc2c(C#N)cnn2c2c1CCNN2C	3	.	-5	-20	1
O=S(=O)(c1ccc(F)cc1)N1CCCCN2[C@@H](CO)[C@@H](c3ccc(-c4ccccc4F)cc3)[C@@H]2C1	-2	.	-1	.	16*
O=C(COC(=O)c1ccc([N+](=O)[O-])o1)NCCc1ccccc1	29	25	44	-15	1
Cc1[nH]c2ccccc2c1C(=O)C(=O)N1CCN(c2ccccc2Cl)CC1	1	0	0	-28	34*
COc1ccc2ccccc2c1/C=N/NC(=O)c1cccc(Br)c1	-5	4	-10	-5	-3
COc1ccc(NC(=O)C2(C)Cc3c(-c4cccc(C(N)=O)c4)ccnc3O2)cc1OC (centres undefined)	4	-1	.	.	1

Screening results from PubChem.
